# Screens as filed in PubChem.
# HPGD inh = blocks human HPGD enzyme activity | P15428 | Potency, µM, actives largely listed as inhibitors | purified HPGD, NADH fluorescence kinetic, PGE2 substrate | 150,000 tested, 4.3% active; active = well fitted inhibition curve with a large enough effect, not every such curve was filed as active; inconclusive = small, poorly fitted or top-dose-only effect, or another doubt; inactive = no such curve, though single readings can be large or run the other way
#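 NADH formation kinetics: reaction with 30 uM PGE2 and 1 mM NAD+ (final), 20 nM enzyme, Tris-HCl pH 8 with Tween 20, after 15 min compound preincubation at room temperature. Fluorescence change, last versus first of five reads.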
# IMPase inh = membrane-permeable compound that blocks inositol monophosphatase | inhibition (IP1 accumulation), % at 46.1 µM | P97697 | CHO-M1 cells, IP1 accumulation, HTRF TR-FRET ratio | 120,000 tested, under 10 active | AID 901; active = well fitted curve in the direction sought with a large enough effect in the signal ratio, not every such curve was filed as active; inconclusive = small, poorly fitted or top-dose-only effect, or a change in a side signal; inactive = no such curve, though single readings can be large or run the other way; the % refers to the signal ratio;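 also: cells stimulated with carbachol in lithium chloride buffer; higher means more IMPase inhibition seen as more IP1 and lower FRET ratio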
# Target sequence (P97697 whole entry, looked up): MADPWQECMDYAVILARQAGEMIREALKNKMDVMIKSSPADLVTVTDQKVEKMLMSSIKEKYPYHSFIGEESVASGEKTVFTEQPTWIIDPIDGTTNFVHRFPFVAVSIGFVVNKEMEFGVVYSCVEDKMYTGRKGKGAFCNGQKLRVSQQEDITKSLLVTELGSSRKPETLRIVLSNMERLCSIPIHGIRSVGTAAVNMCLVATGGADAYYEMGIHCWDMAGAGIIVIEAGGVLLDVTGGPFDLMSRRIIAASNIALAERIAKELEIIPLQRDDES
#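 The IP-One HTRF competitive assay in carbachol-stimulated CHO-M1 cells quantifies cellular IP1. Compounds spanned up to 46 uM final, and activity is expressed as AC50 from concentration-response fits of the ratio and donor data.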
# ALDH1A1 block = inhibitors of human aldehyde dehydrogenase 1A1; P00352; Purified ALDH1A1, NADH fluorescence, propionaldehyde substrate; Potency, µM (highest dose often 75.3 µM), usual class: inhibitors; 220,000 tested, 7.3% active; AID 1030; active = well fitted inhibition curve with a large enough effect, not every such curve was filed as active; inconclusive = small, poorly fitted or top-dose-only effect, or another doubt; inactive = no such curve, though single readings can be large or run the other way
# IMPase Li cell = IMPase inhibition in cells with lithium potentiation | Potency, µM (titrated, usually from 59.4 µM), most hits filed as inhibitors | CHO-M1 cells, IP1 TR-FRET (IP-One), carbachol + lithium | 210,000 tested, 0.35% active | AID 1457;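 also: IP1 builds up when IMPase is blocked and the TR-FRET signal falls; nearly all actives have a fitted effect of over 50% in size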
#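 Test compounds were applied to CHO-M1 cells previously cultured for 16–30 h at 2000 per well. A small lithium amount accompanied them; after 30 min at 37C, IP1 was quantified by TR-FRET.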
# NPSR antag = blocks cAMP signaling of the human neuropeptide S receptor; AID 1461; Potency, µM (highest dose often 38.3 µM), hits mostly inhibitors; Q6W5P4; CHO-NPSR cells, cAMP TR-FRET, antagonist mode; 220,000 tested, 1% active; also: nearly all actives have a fitted effect of over 50% in size
# Target sequence (Q6W5P4 whole entry, looked up): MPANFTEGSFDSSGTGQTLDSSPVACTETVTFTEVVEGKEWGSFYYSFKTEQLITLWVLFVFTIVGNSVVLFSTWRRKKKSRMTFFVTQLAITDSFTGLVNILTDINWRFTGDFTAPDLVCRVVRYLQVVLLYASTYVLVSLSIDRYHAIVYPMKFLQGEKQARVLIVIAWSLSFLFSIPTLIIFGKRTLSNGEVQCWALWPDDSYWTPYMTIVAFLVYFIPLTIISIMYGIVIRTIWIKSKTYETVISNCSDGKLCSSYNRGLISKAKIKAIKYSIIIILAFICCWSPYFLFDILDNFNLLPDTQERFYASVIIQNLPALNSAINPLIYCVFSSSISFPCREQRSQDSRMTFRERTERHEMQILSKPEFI
# PNC inhibitor = perinucleolar compartment assembly inhibition. PC3M PTB-GFP, PNC prevalence imaging, 16 h; hits give low values. activity change (PNC), negative = inhibition, % at 10 µM. 140,000 tested, 3.1% active;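 active = readout at or below -70, meaning at least 70% loss of cells showing the perinucleolar compartment, a nuclear body marking cancer cells; inconclusive = readout between -30 and a set limit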
#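 PC3M cells stably expressing PTB-GFP, 750–1000 cells/well, treated 16 h at 37 °C with compound (23 nl of library stock), in duplicate. After paraformaldehyde fixation and Hoechst stain, imaged at 20x; PNC prevalence scored by image analysis.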
# A number is an active result; i = inactive; ? = inconclusive; nt = not tested or not shown; [ ] = dose if it differs, or a comment. A selection: hits, their analogues and other compounds. The true share with any hit is near 11%. Unless noted, calls follow the shape of the dose curve; as a rule, active = well fitted curve in the direction sought with a large enough effect; inconclusive = small, poorly fitted or top-dose-only effect, or another doubt; inactive = no such curve, though single readings can be large; an effect the other way counts as inactive or inconclusive.
SMILES,HPGD inh,IMPase inh,ALDH1A1 block,IMPase Li cell,NPSR antag,PNC inhibitor
CCN=c1scc(C)n1/N=C/c1cc(Br)c(O)c(Br)c1,nt,nt,?,i,i,nt
Cc1ccc(NC(N)=S)cc1C,i,nt,i,i,i,-125.2
CCN1C(=O)C(O)(c2c(C)[nH]c3ccccc23)c2ccccc21 (configuration not stated),nt,i,nt,nt,nt,nt
O=c1cc(N2CCN(c3ccc(F)cc3)CC2)[nH]c(=O)n1C1CCCCC1,i,i,?,i,i,i
Cc1cccc(NC(=S)NCc2cccn2C)c1,i,i,i,i,?,?
CC1(C)CC(=O)c2sc(NC(=O)CN3CCOCC3)nc2C1,i,i,20µM,i,i,i
CCCCNC(=O)c1ccc(CNc2c(N3CCC(C(=O)OCC)CC3)c(=O)c2=O)cc1,3.55µM,i,?,i,i,?
CSc1nc(N)nc(SCC(=O)C(C)(C)C)c1C#N,13µM,i,?,i,i,i
O=C(NCC(c1ccco1)N1CCN(c2ccccc2F)CC1)OCc1ccccc1 (configuration not stated),i,i,i,i,i,i
COc1ccc(OCC(O)CN(C)C(=O)/C=C/c2cccc([N+](=O)[O-])c2)cc1 (configuration not stated),nt,nt,?,i,i,nt
CCOC(=O)N1CCN(Cc2ccccn2)CC1,i,i,?,i,i,i
COCc1c(C)cc(C)c(/C=N/O)c1C,14µM,i,i,i,i,i
CCOC(=O)c1nc2sc3c(c2c(=O)[nH]1)CCCC3,?,i,?,i,i,-86.5
Cn1cccc1CC(=O)N/N=C/c1ccc(Cl)cc1,nt,nt,nt,nt,i,nt
COC(=O)c1ccc(NC(=O)CCS(=O)(=O)c2ccc(Br)cc2)cc1,nt,nt,i,i,i,nt
NC(=O)c1c(N)sc2c1CCCC2,32µM,i,13µM,i,i,i
CCOc1ccc(Cn2ccnc2CCl)cc1[N+](=O)[O-],i,i,i,i,i,i
C=CCNC(=O)/C(C#N)=C/c1ccc(C(=O)O)cc1,nt,nt,i,i,i,nt
Nn1c(SC/C=C/c2ccccc2)nnc1-c1ccccn1,i,?,i,i,i,i
CC(=O)C1=C(O)C(=O)N(CCN2CCOCC2)C1c1ccccc1 (configuration not stated),i,i,25µM,i,i,i
CCOC(=O)c1nn(-c2ccc(C)cc2)c(=O)c2c(N)scc12,i,i,18µM,i,i,?
Cn1c(CCNC(=O)c2ccco2)nc2cc(NC(=O)c3ccco3)ccc21,i,i[1.84 µM],?,i,i,i
Cc1cccc(NC(=O)Cn2cnc3sc(C)c(S(=O)(=O)N4CCC(C)CC4)c3c2=O)n1,i,i,i,i,i,-100
N#C/C(=C\c1cccn1-c1ccccc1)C(=O)NC1CCCCC1,i,i,7.1µM,i,?,i
CCCCn1c(SCC(=O)NCc2ccco2)nc2cc(S(N)(=O)=O)ccc21,?,i,14µM,i,i,i
SMILES,HPGD inh,IMPase inh,ALDH1A1 block,IMPase Li cell,NPSR antag,PNC inhibitor
Cc1ccc(S(=O)(=O)NCCc2ccccc2)cc1,i,i,i,i,i,i
CCc1ccc2c(CN3CCc4ccccc43)cc(=O)oc2c1,nt,i,?,nt,i,i
N#Cc1c2n(c3c(=O)[nH]cnc13)CCCC2,i,i,i,i,i,?
CCOC(=O)Nc1cc(Br)c2c(c1)OCCO2,14µM,i,i,i,?,i
C[Se]CCC(N)C(=O)O (configuration not stated),i,nt,?,i,nt,nt
COc1cccc(CNC(=O)CCl)c1,i,i,7.1µM,i,i,?
Cc1cc(C)cc(-n2c(O)c(C=NC3CCS(=O)(=O)C3)c3ccccc3c2=O)c1 (configuration not stated),i,i,i,i,i,i
COC(=O)C/C=C/[C@@H](C)[C@@H](/C=N/O[C@@H](C)c1cn([C@H](CO)Cc2ccccc2)nn1)NS(=O)(=O)c1ccc(C)cc1,i,nt,17.8µM,i,i,i
COc1cc(CNCCc2c[nH]c3ccccc23)cc(Cl)c1OCC(N)=O,nt,nt,15.8µM,i,i,nt
CCOC(=O)N1CCN(c2c(NCCOC)c(=O)c2=O)CC1,i,i,31.6µM,i,i,i
CC(=O)Nc1ccc2nc(NC(=O)c3cccnc3)sc2c1,nt,nt,i,i,i,nt
Cc1occc1-c1nnc(SCC(=O)NCC2CCCO2)n1C (configuration not stated),i,i,i,i,i,i
Cc1ccc(C(=O)OCC(=O)Nc2ccc3[nH]c(=O)[nH]c3c2)cc1[N+](=O)[O-],nt,nt,nt,nt,i,nt
O=C(Nc1ccc2oc(-c3ccncc3)nc2c1)c1ccccc1Cl,nt,i,nt,nt,nt,nt
O=C(NCCCN1CCOCC1)c1ccc(-n2nc(C(F)(F)F)cc2-c2cccs2)cc1,i,i,i,i,?,?
O=C(N/N=C/c1nn(-c2ccccc2)cc1-c1ccccc1)c1ccncc1,?,nt,i,i,i,i
Cc1c(OCc2nn[nH]n2)ccc2c(-c3ccccc3)cc(=O)oc12,12.6µM,i,15.8µM,i,?,i
CCN1CCC[C@@H]1CNC(=O)c1cc(S(N)(=O)=O)ccc1OC,i,i,i,i,nt,nt
O=c1c2ccccc2[nH]c(=S)n1Cc1ccc2c(c1)OCO2,nt,nt,i,?,i,nt
C/C(=C\C(=O)c1ccncc1)Nc1ccccc1O,14µM,i,i,i,i,i
Cc1sc2nc(COC(=O)c3ccc(N4CCCC4)c([N+](=O)[O-])c3)[nH]c(=O)c2c1C,i,i,18µM,i,i,i
CCCCCNC(=O)c1c[nH]c2ccc(S(=O)(=O)N3CCC4(CC3)OCCO4)cc2c1=O,?,nt,i,i,i,-113.4
CC(=O)c1ccc(NC(=O)c2ccccc2Sc2ncnc3sc(C)c(C)c23)cc1,i,nt,i,i,i,?
CCc1nc(SCC(=O)c2ccccc2)c2ccccc2n1,nt,nt,?,i,i,nt
O=C(O)c1ccc2c(c1)C(=O)N(Cc1ccc3c(c1)OCO3)C2=O,4.47µM,i,i,i,i,i
SMILES,HPGD inh,IMPase inh,ALDH1A1 block,IMPase Li cell,NPSR antag,PNC inhibitor
CCc1cc2c(=O)c(-c3ccc4c(c3)OCCO4)c(C)oc2cc1OS(C)(=O)=O,i,i,4.47µM,i,i,i
Cc1ccc(C)c(N(CC(=O)NC2CCCC2)C(=O)c2cc3cc4cccc(C)c4nc3s2)c1,i,?,i,i,i,i
O=[N+]([O-])c1ccc2c(c1Nc1ccccc1)=NC1(CCCCC1)N=2,i,i,i,i,i,-108.8
Cc1cc(Cl)ccc1OCc1cn2cccnc2n1,nt,nt,?,i,i,nt
CCOC(=O)C1=C(C)NC(=O)NC1c1ccc2c(c1)OCCO2 (configuration not stated),i,i,i,i,i,-100.0
CCN(CCO)C1CC(=O)N(c2ccccc2C)C1=O (configuration not stated),i,i,3.55µM,i,i,?
CNc1nc(-c2ccc3c(c2)CCN3C(=O)CC(C)(C)C)c(C)s1,nt,nt,i,i,i,nt
Cc1cc(C(=O)CCl)c(C)n1CCc1ccc(F)cc1,nt,nt,0.398µM,i,i,nt
O=C(O)CC12CC3CC(C1)CC(n1ncc(NCc4ccco4)c(Cl)c1=O)(C3)C2,nt,nt,nt,nt,i,nt
CC(=O)NC(NC(C)=O)c1ccc(N(C)C)cc1,i,i,2.2µM,i,i,i
COc1ccc(N2C(=O)CC(N3CCCCC3)C2=O)cc1 (configuration not stated),nt,nt,18µM,i,i,nt
